Where “and” joins values, the source holds several entries; their conditions need not be identical. Identical values can stand only once. The source holds several records for some structures; these can differ, active in one and inactive in another. Calls of active or inactive are those of the source. Unless noted, calls follow the shape of the full dose curve.

The nature of assay [1]: Cellular Toxicity (caspase-3) Jurkat (AID 655; active = well fitted curve in the direction sought with a large enough effect; inconclusive = small, poorly fitted or top-dose-only effect, or another doubt; inactive = no such curve, though single readings can be large; an effect the other way counts as inactive or inconclusive;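 also: cells exposed to compound for 16 h at 37 °C before reading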; also: potency is read from the fitted curve at half-maximal effect). The note with it: Jurkat caspase-3 activation, luminescence; caspase-3 activation: at 92.2 µM (top of the series), DMSO = 0%, tamoxifen = 100%. In short, it runs like this:
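Jurkat cells (5000/well) in complete medium were treated with compounds for 16 hr at 37 °C, then Caspase-Glo 3/7 luminescence was read after 20 min at room temperature. Data normalized to DMSO (basal) and 100 uM tamoxifen (100%); AC50 from Hill fit.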

A short description of assay [2]: Cell Viability - LYMP2-026 (AID 989; active = well fitted curve in the direction sought with a large enough effect; inconclusive = small, poorly fitted or top-dose-only effect, or another doubt; inactive = no such curve, though single readings can be large; an effect the other way counts as inactive or inconclusive;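 also: cells exposed to compound for 24 h at 37 °C; nearly all actives have a fitted effect of over 50% in size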; also: potency is read from the fitted curve at half-maximal effect). The method, boiled down: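 Acute toxicity screen in complete culture medium, with 24 hr compound exposure at 37 C. Viability read as cellular ATP via luciferase reaction, with tetraoctylammonium bromide (6.4pM to 92 uM) as positive control.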
The target of assay [3] is Estrogen receptor (Homo sapiens) (UniProt P03372). In words: qHTS assay for small molecule antagonists of estrogen receptor alpha signaling (AID 588513; active = well fitted curve in the direction sought with a large enough effect in the signal ratio, with a control signal flat, not every such curve was filed as active; inconclusive = small, poorly fitted or top-dose-only effect, or effect the other way, or a change in a side signal; inactive = no such curve, though single readings can be large or run the other way; the % refers to the signal ratio; also: potency is read from the fitted curve at half-maximal effect). The method, boiled down: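 ER-alpha-UAS-bla GripTite HEK 293 cells in medium with 2% charcoal/dextran-treated FBS were preincubated 4 h at 37 C, dosed with compound (1:2 titration), stimulated with 0.5nM 17-beta-estradiol for 18 h, then read by CCF4 beta-lactamase fluorescence.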
Chain of Estrogen receptor (Homo sapiens) (P03372 whole entry, looked up): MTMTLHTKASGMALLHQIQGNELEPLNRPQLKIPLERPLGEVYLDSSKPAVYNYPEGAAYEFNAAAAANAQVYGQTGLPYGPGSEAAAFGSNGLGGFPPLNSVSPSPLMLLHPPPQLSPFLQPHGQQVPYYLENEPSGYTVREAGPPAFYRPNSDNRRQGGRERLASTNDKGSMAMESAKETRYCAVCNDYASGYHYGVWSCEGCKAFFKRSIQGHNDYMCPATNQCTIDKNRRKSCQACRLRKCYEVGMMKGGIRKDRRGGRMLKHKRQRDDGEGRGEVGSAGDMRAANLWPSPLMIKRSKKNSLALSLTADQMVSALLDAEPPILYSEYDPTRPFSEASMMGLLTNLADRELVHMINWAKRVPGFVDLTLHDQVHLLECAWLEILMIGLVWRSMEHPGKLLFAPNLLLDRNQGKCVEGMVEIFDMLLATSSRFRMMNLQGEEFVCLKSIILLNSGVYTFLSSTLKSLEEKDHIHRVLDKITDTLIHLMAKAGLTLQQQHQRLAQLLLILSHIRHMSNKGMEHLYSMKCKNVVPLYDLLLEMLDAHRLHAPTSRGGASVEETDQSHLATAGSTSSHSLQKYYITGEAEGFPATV

In assay [4] the target is Bile acid receptor (Homo sapiens) (UniProt Q96RI1). The assay can be described thus: qHTS assay for small molecule agonists of farnesoid X receptor signaling (AID 588527).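 Also: 0% = vehicle basal and 100% = reference agonist.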 The note with it: HEK293T FXR-UAS-bla, beta-lactamase ratio, 16 h; activation: stronger effect = higher value. In short, it runs like this: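 FXR-UAS-bla HEK293T, 10% dialyzed FBS; cpds up to 92 uM titration, 16 h 37 C; CCF4 dye 2 h RT; fluorescence. Normalized to chenodeoxycholic acid 100 uM (100%) and DMSO (0%); Hill fit gives EC50, efficacy.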
Chain of Bile acid receptor (Homo sapiens) (Q96RI1 whole entry, looked up): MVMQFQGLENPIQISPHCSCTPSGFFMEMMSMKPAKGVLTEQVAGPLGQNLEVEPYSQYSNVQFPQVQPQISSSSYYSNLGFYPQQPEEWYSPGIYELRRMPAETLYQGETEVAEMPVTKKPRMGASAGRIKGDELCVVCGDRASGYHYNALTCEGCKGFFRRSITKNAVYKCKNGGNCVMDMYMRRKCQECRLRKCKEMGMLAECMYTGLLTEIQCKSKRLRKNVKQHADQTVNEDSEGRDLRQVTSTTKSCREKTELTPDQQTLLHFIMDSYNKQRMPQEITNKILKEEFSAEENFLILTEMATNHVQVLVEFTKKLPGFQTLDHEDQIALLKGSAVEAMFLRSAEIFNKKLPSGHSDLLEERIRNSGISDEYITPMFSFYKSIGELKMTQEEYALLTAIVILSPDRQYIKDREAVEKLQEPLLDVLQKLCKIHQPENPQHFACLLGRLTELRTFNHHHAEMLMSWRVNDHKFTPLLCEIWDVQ
In general terms: Quantitative high-throughput screening tests each substance at several concentrations.

Assay [5] has as its target Glucocorticoid receptor (Homo sapiens) (UniProt P04150). The assay can be described thus: qHTS assay for small molecule agonists of glucocorticoid receptor signaling (AID 588532; active = well fitted curve in the direction sought with a large enough effect in the signal ratio, with a control signal flat; inconclusive = small, poorly fitted or top-dose-only effect, or a change in a side signal; inactive = no such curve, though single readings can be large or run the other way; the % refers to the signal ratio;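 also: 100% = dexamethasone at 0.1 µM and 0% = DMSO only wells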). The note with it: HeLa MMTV-bla, beta-lactamase ratio, agonist, 18 h; activation: stronger effect = higher value, percent of dexamethasone control, DMSO zero. In short, it runs like this:
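MMTV-bla HeLa, beta-lactamase reporter; medium with 1% charcoal/dextran-stripped FBS; cpds up to 92 uM, 18 h, 37 C; CCF4 readout 460/530 nm; Hill fit → EC50, efficacy vs 0.1 uM dexamethasone = 100%.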

Assay [6] deals with Peroxisome proliferator-activated receptor delta (Homo sapiens) (UniProt Q03181). In words: qHTS assay for small molecule agonists of peroxisome proliferator-activated receptor delta signaling (AID 588534).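 Also: 0% = DMSO basal wells and 100% = positive control agonist at 10 µM.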 The method, boiled down: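 EC50 and efficacy values derive from Hill fits of a concentration series in a beta-lactamase reporter cell assay. Exposure is 18 hrs at 37 C, with CCF4 fluorescence as the readout.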
Chain of Peroxisome proliferator-activated receptor delta (Homo sapiens) (Q03181 whole entry, looked up): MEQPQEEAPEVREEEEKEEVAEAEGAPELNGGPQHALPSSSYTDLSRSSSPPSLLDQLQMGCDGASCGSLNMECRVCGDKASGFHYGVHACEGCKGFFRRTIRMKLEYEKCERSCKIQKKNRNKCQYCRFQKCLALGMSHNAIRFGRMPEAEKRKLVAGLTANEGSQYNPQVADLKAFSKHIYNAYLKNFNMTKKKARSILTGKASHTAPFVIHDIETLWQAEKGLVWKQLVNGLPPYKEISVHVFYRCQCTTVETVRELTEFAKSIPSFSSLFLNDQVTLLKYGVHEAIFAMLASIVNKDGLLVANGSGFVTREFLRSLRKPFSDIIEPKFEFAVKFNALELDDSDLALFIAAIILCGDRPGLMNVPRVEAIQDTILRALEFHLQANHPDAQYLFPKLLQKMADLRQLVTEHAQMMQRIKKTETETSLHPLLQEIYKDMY

Assay [7] addresses Vitamin D3 receptor (Homo sapiens) (UniProt P11473). The assay can be described thus: qHTS assay for small molecule antagonists of vitamin D receptor signaling (AID 588541). Also: potency is read from the fitted curve at half-maximal effect. The method, boiled down: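 VDR-UAS-bla HEK293T cells (2000/well, 2% charcoal-stripped FBS) were treated with titrated compounds plus 1-alpha,25-dihydroxyvitamin D3 (50 nM or 3 nM final) for 16 h at 37 C. CCF4 beta-lactamase fluorescence was read; Hill fits gave IC50.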

The target is the same in assay [8]. The assay can be described thus: qHTS assay for small molecule agonists of vitamin D receptor signaling (AID 588543).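 Also: 0% = DMSO basal and 100% = reference agonist control.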 In short, it runs like this:
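GeneBLAzer VDR-UAS-bla HEK293T cells in 2% charcoal-stripped FBS medium were dosed with compound titrations for 16 h at 37 °C; CCF4 β-lactamase readout (405 nm ex, 460/530 nm em). EC50 and efficacy from Hill fits, normalized to 50 nM calcitriol (100%) and DMSO (0%).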

Assay [9] can be described thus: qHTS assay for small molecule antagonists of retinoid X receptor alpha signaling (AID 588546).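 Also: cells stimulated with 9-cis-retinoic acid as agonist; % is scaled to controls: 0 for no effect and ±100 for the full control effect.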 The settings on record: HEK293T RXRa-UAS-bla, beta-lactamase ratio, antagonist mode; measured here: W530 green channel, cytotoxicity proxy. In short, it runs like this:
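Beta-lactamase reporter inhibition, read as CCF4 fluorescence ratio (ex 405, em 460/530 nm) after 2 h at RT. HEK293T UAS-bla cells, 2500/well, were stimulated with 9-cis-RA at 500 or 100 nM final alongside test compound for 18 h at 37 C.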

Assay [10] concerns the target Thyroid hormone receptor beta (Homo sapiens) (UniProt P10828). The assay can be described thus: qHTS assay for small molecule antagonists of thyroid hormone receptor beta signaling (AID 588547; active = well fitted inhibition curve with a large enough effect in the signal ratio, with a control signal flat, not every such curve was filed as active; inconclusive = small, poorly fitted or top-dose-only effect, or effect the other way, or a change in a side signal; the % refers to the signal ratio;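 also: cells stimulated with 0.4 nM T3 agonist during compound exposure; % is scaled to controls: 0 for no effect and ±100 for the full control effect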). The note with it: TR-UAS-bla HEK293, beta-lactamase ratio, antagonist mode, 18 h. In short, it runs like this:
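TR-UAS-bla GripTite HEK293 cells in 2% charcoal/dextran FBS medium were preincubated 4 h at 37 C, given compound (0.59 nM to 92 uM) plus 0.4 nM T3 (final) for 18 h, then CCF4 for 2 h at RT; Hill fit gave IC50.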

The nature of assay [11]: qHTS assay for small molecule agonists of the antioxidant response element (ARE) signaling pathway (AID 651741; active = well fitted activation curve with a large enough effect in the signal ratio; inconclusive = small, poorly fitted or top-dose-only effect, or effect the other way, or a change in a side signal; the % refers to the signal ratio; also: potency is read from the fitted curve at half-maximal effect; as to activation: % of control where 0% means no effect). In short, it runs like this: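 Beta-lactamase reporter expression driven by the antioxidant response element in HepG2 cells was detected by fluorescence with LiveBLAzer B/G FRET substrate (2 h, room temperature) following 16 h compound treatment at 37 C.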
A short description of assay [12]: qHTS assay for small molecule activators of the p53 signaling pathway (AID 651743; active = well fitted activation curve with a large enough effect in the signal ratio, not every such curve was filed as active; inconclusive = small, poorly fitted or top-dose-only effect, or a change in a side signal; the % refers to the signal ratio; also: potency is read from the fitted curve at half-maximal effect; as to activation: % of control where 0% means no effect). The note with it: HCT-116 p53RE-bla, beta-lactamase FRET ratio, 16 h; activation: stronger effect = higher value. The method, boiled down:
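Here HCT-116 cells with an integrated p53-responsive beta-lactamase gene were incubated with compounds (16 hours, 37 C) after a 5-hour plating period; beta-lactamase activity was detected as fluorescence intensity via B/G FRET substrate.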

Assay [13] is described as follows: qHTS assay for small molecule disruptors of the mitochondrial membrane potential - 1 hr assay (AID 651754). Also: nearly all actives have a fitted effect of over 35% in size. Also: potency is read from the fitted curve at half-maximal effect. The method, boiled down: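 In this qHTS format, a 1 hr compound treatment of HepG2 cells precedes Mito-MPS staining, and membrane potential is judged from aggregate (red) against monomer (green) fluorescence intensity.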
Assay [14] concerns the target Thyroid hormone receptor beta (Homo sapiens) (UniProt P10828). In words: qHTS assay for small molecule agonists of thyroid hormone receptor beta signaling (AID 588545).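 Also: 0% = DMSO only and 100% = 10 nM T3.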 In short, it runs like this:
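Efficacy and EC50 values derive from Hill fits of qHTS titration data, normalized to 10 nM T3 and DMSO-only wells. HEK 293 reporter cells were stimulated for 18 hrs at 37 C, with beta-lactamase activity measured by CCF4 fluorescence.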

For assay [15], the target named is Guanine nucleotide-binding protein G(i) subunit alpha-1 (Homo sapiens) (UniProt P63096). The assay can be described thus: qHTS Assay for Inhibitors of RGS12 GoLoco Motif Activity (Green Fluorophore) (AID 879; active = well fitted curve in the direction sought with a large enough effect; inconclusive = small, poorly fitted or top-dose-only effect, or another doubt; inactive = no such curve, though single readings can be large; an effect the other way counts as inactive or inconclusive; also: potency is read from the fitted curve at half-maximal effect). In short, it runs like this: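 A drop in FITC polarization marked displacement of the FITC-tagged RGS12 GoLoco peptide (10 nM) from Gαi1 (50 nM). Compounds were incubated 10 min at room temperature in Tris pH 7.5 buffer containing 150 mM NaCl, 0.1 mM GDP and 0.05% NP40; unlabeled peptide titration served as control.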
Chain of Guanine nucleotide-binding protein G(i) subunit alpha-1 (Homo sapiens) (P63096 whole entry, looked up): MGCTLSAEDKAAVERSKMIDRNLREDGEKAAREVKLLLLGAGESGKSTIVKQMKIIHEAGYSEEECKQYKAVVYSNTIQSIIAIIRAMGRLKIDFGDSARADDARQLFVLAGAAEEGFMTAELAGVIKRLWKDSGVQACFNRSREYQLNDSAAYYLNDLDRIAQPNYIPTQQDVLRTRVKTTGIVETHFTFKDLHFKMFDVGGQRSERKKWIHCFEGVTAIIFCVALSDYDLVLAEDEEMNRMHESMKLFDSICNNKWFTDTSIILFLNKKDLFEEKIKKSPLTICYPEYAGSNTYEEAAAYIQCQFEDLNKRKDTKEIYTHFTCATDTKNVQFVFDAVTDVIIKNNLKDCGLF

The target in assay [16] is Pyruvate kinase (Leishmania mexicana) (UniProt Q27686). In words: qHTS Validation Assay for Inhibitors of Leishmania Mexicana Pyruvate Kinase (AID 945; active = well fitted curve in the direction sought with a large enough effect; inconclusive = small, poorly fitted or top-dose-only effect, or another doubt; inactive = no such curve, though single readings can be large; an effect the other way counts as inactive or inconclusive; also: potency is read from the fitted curve at half-maximal effect). In short, it runs like this:
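The enzyme is a highly purified E451W mutant of LmPYK used at 0.2 nM. It converts 0.5 mM PEP and 0.1 mM ADP over 1 h at room temperature; product ATP is quantified by luciferase luminescence relative to DMSO controls.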

Assay [17] deals with Alpha-galactosidase (Coffea arabica) (UniProt Q42656). The assay can be described thus: Counterscreen for Glucocerebrosidase Inhibitors: qHTS Assay for Coffee Bean alpha-Galactosidase at pH 4.5 (AID 957; active = well fitted curve in the direction sought with a large enough effect; inconclusive = small, poorly fitted or top-dose-only effect, or another doubt; inactive = no such curve, though single readings can be large; an effect the other way counts as inactive or inconclusive;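 also: plate controls were enzyme alone for no effect and no enzyme for full effect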). The method, boiled down:
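Quantitative HTS of compounds (0.7 nM to 77 uM) against coffee bean alpha-galactosidase at pH 4.5, measuring 4-methylumbelliferone fluorescence released from 80 uM substrate.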

Assay [18] has as its target alpha-glucosidase (Oryza sativa, rice) (UniProt Q653V4). In words: Counterscreen for Glucocerebrosidase Inhibitors: qHTS Assay for Rice alpha-Glucosidase at pH 5.0 (AID 997; active = well fitted curve in the direction sought with a large enough effect; inconclusive = small, poorly fitted or top-dose-only effect, or another doubt; inactive = no such curve, though single readings can be large; an effect the other way counts as inactive or inconclusive;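 also: 0% = full activity with enzyme and -100% = basal without enzyme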). The method, boiled down: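 Endpoint fluorogenic assay at pH 5.0: compounds (0.7 nM to 77 uM) titrated against 4 nM rice enzyme and 400 uM 4-MU-alpha-glucoside for 20 min at room temperature; NaOH/glycine stop, read ex 365/em 440 nm, Hill-fitted AC50.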
For orientation: The purpose of a counterscreen is to sort out artefacts and off-target activity.

For assay [19], the target named is Alpha-galactosidase (Coffea arabica) (UniProt Q42656). In words: Counterscreen for Glucocerebrosidase Inhibitors: qHTS Assay for Coffee Bean alpha-Galactosidase at pH 5.9 (AID 998; active = well fitted curve in the direction sought with a large enough effect; inconclusive = small, poorly fitted or top-dose-only effect, or another doubt; inactive = no such curve, though single readings can be large; an effect the other way counts as inactive or inconclusive;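 also: plate controls were uninhibited enzyme for no effect and no-enzyme basal signal for full effect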). The method, boiled down:
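In 50 mM citric acid pH 5.9 with 0.005% Tween-20, coffee bean enzyme hydrolyses 80 uM 4-MU alpha-D-galactopyranoside over 20 min at RT. Activity is normalized to controls; AC50 comes from Hill-modelled concentration-response data.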

Assay [20] concerns the target Pyruvate kinase PKM (Homo sapiens) (UniProt P14618). The assay can be described thus: qHTS Assay for Activators of Human Muscle Pyruvate Kinase (AID 954; active = well fitted curve in the direction sought with a large enough effect, not every such curve was filed as active; inconclusive = small, poorly fitted or top-dose-only effect, or effect the other way, or another doubt; inactive = no such curve, though single readings can be large or run the other way;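 also: 0% = uninhibited enzyme and -100% = no enzyme or full thiadiazolimine inhibition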). The method, boiled down: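 A coupled luminescent readout tracked ATP made from ADP by purified PKM2. Final conditions included 0.1 nM enzyme, PEP and ADP at 0.5 and 0.1 mM, pH 7.2 imidazole buffer with BSA, and a one-hour room-temperature reaction.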

Chain of Thyroid hormone receptor beta (Homo sapiens) (P10828 whole entry, looked up): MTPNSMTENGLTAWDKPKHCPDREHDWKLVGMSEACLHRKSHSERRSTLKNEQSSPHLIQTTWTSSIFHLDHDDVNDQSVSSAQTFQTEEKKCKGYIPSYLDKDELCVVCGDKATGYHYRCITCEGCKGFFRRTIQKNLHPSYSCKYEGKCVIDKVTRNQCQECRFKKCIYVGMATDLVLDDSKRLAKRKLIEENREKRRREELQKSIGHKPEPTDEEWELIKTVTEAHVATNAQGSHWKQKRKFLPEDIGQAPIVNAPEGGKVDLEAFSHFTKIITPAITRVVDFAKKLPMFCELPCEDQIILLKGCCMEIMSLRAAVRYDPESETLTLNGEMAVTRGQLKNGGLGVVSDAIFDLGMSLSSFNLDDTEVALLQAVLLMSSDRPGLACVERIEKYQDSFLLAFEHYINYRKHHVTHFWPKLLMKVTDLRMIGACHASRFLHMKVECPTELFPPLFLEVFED
Chain of Glucocorticoid receptor (Homo sapiens) (P04150 whole entry, looked up): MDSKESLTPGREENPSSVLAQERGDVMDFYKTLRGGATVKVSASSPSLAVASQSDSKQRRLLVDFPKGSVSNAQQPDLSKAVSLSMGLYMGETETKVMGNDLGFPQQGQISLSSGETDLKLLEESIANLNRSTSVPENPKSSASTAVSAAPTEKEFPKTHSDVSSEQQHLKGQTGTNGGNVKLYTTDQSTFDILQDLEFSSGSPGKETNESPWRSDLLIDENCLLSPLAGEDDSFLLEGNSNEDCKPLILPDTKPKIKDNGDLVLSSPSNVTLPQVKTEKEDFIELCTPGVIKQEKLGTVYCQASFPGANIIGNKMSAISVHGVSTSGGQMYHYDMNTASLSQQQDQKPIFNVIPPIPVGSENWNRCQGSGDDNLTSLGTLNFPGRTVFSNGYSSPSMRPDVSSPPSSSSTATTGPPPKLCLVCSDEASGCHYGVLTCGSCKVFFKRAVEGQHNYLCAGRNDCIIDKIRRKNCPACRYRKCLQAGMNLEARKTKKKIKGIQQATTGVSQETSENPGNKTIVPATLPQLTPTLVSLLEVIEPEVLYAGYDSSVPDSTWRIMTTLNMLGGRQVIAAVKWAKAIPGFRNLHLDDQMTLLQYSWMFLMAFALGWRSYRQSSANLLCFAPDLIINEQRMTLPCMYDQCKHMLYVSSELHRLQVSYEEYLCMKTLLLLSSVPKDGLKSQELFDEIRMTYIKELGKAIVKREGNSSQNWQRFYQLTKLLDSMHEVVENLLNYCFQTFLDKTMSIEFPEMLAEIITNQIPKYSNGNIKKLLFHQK
Chain of Vitamin D3 receptor (Homo sapiens) (P11473 whole entry, looked up): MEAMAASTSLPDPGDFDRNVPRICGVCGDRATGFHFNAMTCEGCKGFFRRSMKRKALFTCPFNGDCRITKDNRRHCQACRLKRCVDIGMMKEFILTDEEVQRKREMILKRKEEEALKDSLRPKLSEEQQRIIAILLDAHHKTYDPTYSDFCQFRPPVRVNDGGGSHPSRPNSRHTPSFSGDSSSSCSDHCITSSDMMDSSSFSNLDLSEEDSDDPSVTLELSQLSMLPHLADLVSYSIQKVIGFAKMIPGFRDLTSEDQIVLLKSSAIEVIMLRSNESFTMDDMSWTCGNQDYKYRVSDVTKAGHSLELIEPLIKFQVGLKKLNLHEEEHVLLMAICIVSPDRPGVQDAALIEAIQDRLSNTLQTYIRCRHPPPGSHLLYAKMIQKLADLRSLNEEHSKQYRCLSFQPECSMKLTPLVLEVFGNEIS
Chain of Pyruvate kinase (Leishmania mexicana) (Q27686 2-499 E452W): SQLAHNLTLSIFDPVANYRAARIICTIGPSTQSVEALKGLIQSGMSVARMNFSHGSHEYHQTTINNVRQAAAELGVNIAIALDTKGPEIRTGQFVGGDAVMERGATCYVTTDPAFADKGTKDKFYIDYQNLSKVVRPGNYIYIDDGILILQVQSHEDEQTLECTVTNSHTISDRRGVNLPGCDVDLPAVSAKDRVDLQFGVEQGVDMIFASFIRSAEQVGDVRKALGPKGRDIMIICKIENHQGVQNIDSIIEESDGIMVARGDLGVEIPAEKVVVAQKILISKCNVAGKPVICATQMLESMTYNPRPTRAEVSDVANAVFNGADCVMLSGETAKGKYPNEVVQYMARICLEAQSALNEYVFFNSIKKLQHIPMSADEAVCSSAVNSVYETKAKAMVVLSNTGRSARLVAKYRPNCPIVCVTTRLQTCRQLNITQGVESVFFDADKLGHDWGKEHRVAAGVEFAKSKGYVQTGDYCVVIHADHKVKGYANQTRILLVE
Chain of Alpha-galactosidase (Coffea arabica) (Q42656 whole entry, looked up): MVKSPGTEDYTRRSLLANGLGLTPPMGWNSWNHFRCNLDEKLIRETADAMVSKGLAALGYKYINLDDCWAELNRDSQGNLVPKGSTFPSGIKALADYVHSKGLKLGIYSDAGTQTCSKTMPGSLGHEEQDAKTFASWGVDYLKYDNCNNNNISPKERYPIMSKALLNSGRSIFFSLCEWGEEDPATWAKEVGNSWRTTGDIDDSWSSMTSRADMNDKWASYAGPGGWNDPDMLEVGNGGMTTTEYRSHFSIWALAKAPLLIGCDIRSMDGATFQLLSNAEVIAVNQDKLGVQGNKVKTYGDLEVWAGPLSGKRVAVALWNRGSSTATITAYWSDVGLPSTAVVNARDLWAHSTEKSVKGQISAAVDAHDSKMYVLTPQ
Chain of Pyruvate kinase PKM (Homo sapiens) (P14618 whole entry, looked up): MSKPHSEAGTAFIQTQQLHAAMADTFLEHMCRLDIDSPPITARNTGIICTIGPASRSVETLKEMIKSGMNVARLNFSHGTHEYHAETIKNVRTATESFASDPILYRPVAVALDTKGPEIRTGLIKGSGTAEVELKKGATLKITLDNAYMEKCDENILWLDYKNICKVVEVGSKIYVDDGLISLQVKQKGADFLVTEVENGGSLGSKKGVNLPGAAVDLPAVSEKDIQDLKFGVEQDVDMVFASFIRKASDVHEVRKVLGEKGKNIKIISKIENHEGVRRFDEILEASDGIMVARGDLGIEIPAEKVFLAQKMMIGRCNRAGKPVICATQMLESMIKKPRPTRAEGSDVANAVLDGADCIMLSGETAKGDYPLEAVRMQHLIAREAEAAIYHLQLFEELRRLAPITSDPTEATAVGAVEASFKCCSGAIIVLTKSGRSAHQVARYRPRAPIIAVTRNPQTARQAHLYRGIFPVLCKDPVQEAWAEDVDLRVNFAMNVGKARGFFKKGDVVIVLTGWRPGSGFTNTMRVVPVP

With `FC(F)(F)c1ccc(Cl)cc1`, the caspase-3 activation in [1] is 2.36% (inactive). The Potency entry in [2], in assay [3], in assay [7], in assay [11] and in assay [13] was “inactive” each time. Further, the activation was 3.21% (inactive) and 2.89% (inactive) in [4]; 4.86% (inactive) in [5]; -2.63% (inactive) and 1.33% (inactive) in assay [12]. Besides, the outcome in [6] and in [8] was inactive. Moreover, the max response in assay [9] is -9.15%. In assay [10], the activity change % (negative = inhibition) is 6.64% (inactive).

As to `Nc1ccccc1C(=O)OCCc1ccccc1`, the caspase-3 activation in [1] was -5.89% (inactive). In addition, the Potency entry in [2], in assay [7] and in assay [14] was “inactive” throughout. The activation in assay [5] was -0.582% (inactive). The compound was called inactive in assay [8]. For the same compound, in [9], the max response was -8.78%. Besides, the activity change % (negative = inhibition) in assay [10] is -14.2% (inactive).

As to `CN(C)c1ccc(N=O)cc1`, the values for the Potency in assay [2] and in [3] were 2.51 µM (active) and 22.4 µM [inconclusive] (active), respectively. The activation in [4] is -4.92% (inactive); in [12] it was -1.31% (inactive). In addition, in assay [14], the Potency entry was “inactive”.

For `C[C@]12Cc3cn4c(nc3C=C1CC[C@H]1[C@@H]2CC[C@@]2(C)[C@H]1CC[C@@]2(O)C#N)nc1ccccc14`, the Potency entry in assay [15] and in [16] was “inactive” each time. Moreover, the compound was called inactive in [17], in assay [18] and in assay [19].

As to `CC(C)CC(C)Nc1ccc(Nc2ccccc2)cc1` (stereo not drawn), in assay [1], the caspase-3 activation is 17.5% (inactive). For the same compound, the values for the Potency in assay [3] and in assay [11] were 25.1 µM [inconclusive] (active) and 59.6 µM (active), respectively. Also, in [5], the activation is 4.35% (inactive). In addition, the outcome in [6] and in assay [8] was inactive. The max response in [9] is -4.53%.

In the case of `O=C1C2(Cl)C3(Cl)C4(Cl)C(Cl)(Cl)C5(Cl)C3(Cl)C1(Cl)C5(Cl)C24Cl` (stereo not drawn), the activation in assay [4] is 1.21% (inactive) and 8.36% (inactive); in assay [5], -3.98% (inactive) and -15.4% (inactive). For the same compound, the compound was called inactive in assay [6] and in assay [8]. For the same compound, the Potency in assay [7] was 39.8 µM (active) and inactive; in assay [11] it was 66.8 µM (active); in [13], 3.35 µM (active) and 10.6 µM (active).

As for `CN[C@@H](C)[C@@H](O)c1ccccc1`, the Potency in assay [15] was 7.94 µM (active); in assay [16], 10 µM (active). Further, the outcome in assay [20] and in [18] was inactive.

`O=C(O)C1C(C(=O)O)C2(Cl)C(Cl)=C(Cl)C1(Cl)C2(Cl)Cl` (stereo not drawn): the caspase-3 activation in assay [1] is -0.527% (inactive). Moreover, the Potency result in [2], in assay [3], in assay [14], in assay [11] and in assay [13] was “inactive” throughout. Besides, the activation was 0.987% (inactive) in assay [4], -1.68% (inactive) in assay [5] and -3.18% (inactive) in assay [12]. The max response in assay [9] was -3.5%. Further, in assay [10], the activity change % (negative = inhibition) is -20.8% (inactive).

Turning to `N#CC(Cl)Cl`, the Potency is 5.01 µM (active) in assay [1], 26.6 µM (active) in assay [11] and 39.8 µM (active) in assay [12]. Further, the call in assay [6] and in assay [8] was inactive. The Potency entry in [7] and in assay [13] was “inactive” in each case. Also, in [9], the max response was 6.6%.

The record behind these values is PubChem BioAssay (NCATS).
